In PubChem BioAssay AID1259417 (TB Discovery Research, Infectious Disease Research Institute, 2018):
The whole screen tested about 1,100 compounds, of which about 760 (69%) were called active. No rule for the calls is given here. So high a share suggests a set chosen from earlier hits. The list shows a part of the results.

Assay: M. tuberculosis growth inhibition, HTS (AID 1259417);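 also: bacteria grown with compound for 5 days at 37 °C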
Settings: stronger effect = higher value, concentration not given here
[1] = M. tuberculosis DsRed fluorescence growth inhibition
[2] = M. tuberculosis growth inhibition

Structure (SMILES) | inhibition [1] | inhibition [2] [%]
COC(=O)c1ccc(NC(=O)CSc2nc(-c3ccccc3C)ns2)cc1 | 15.6% (active) | 32.6
CCOC(=O)c1c(NC(=O)c2c(F)c(F)c(F)c(F)c2F)sc2c1CCCCC2 | 97.9% (active) | 96.2
O=C(Nc1nnc(-c2cccs2)o1)c1ccco1 | -2.8% (inactive) | -18.4
CCC(C)NC(=O)c1ccc(NC(=O)C2(c3ccccc3)CCCC2)cc1 (stereo not drawn) | 31.9% (active) | 42.8
C=CCn1c(O)c(C2=c3ccccc3=NC2=O)sc1=N | -9.61% (inactive) | 14.7
CCOC(=O)CSc1ccc(-c2nc3cc(C)c(C)cc3[nH]2)cn1 | 94.3% (active) | 96
Cc1ccc(C)c(-c2nnc(NC(=O)c3cccc4ccccc34)o2)c1 | -3.96% (inactive) | -5.52
CS(=O)(=O)Cc1nc2ccccc2oc1=O | 99.8% (active) | 99.5
COC(=O)COc1ccc(C=C(C#N)c2nc3ccccc3[nH]2)cc1 | 59.4% (active) | 79.9
O=c1c2cc(Cl)ccc2oc2nc3n(c(=O)c12)CCCS3 | 99.1% (active) | 98.2
CCN(CC)c1ccc(NC(=S)NCc2ccc(Cl)cc2)cc1 | 72.5% (active) | 88.7
Cc1cccc2sc(NNC(=O)c3cc4ccccc4oc3=O)nc12 | 47.1% (active) | 89
Cc1cc(C)c(-n2c(O)c(/C=C3\C=CC=N3)c(=O)[nH]c2=O)c(C)c1 | 97.7% (active) | 98.6
Cc1ccc(C(=O)Nc2sc3c(c2C(N)=O)CCC(C(C)(C)C)C3)c(C)c1 (stereo not drawn) | -2.03% (inactive) | -11.7
Cc1ccc(-c2nnc(NC(=O)c3ccc([N+](=O)[O-])s3)o2)c(C)c1 | 41.9% (active) | 72.9
CCn1c(C=Cc2ccc([N+](=O)[O-])o2)nc2ccc(I)cc2c1=O | 36.1% (active) | 34.3
Cc1ccc(-c2nnc(SCC#CCOC(=O)c3ccco3)o2)cc1 | 35.7% (active) | 20.4
Cc1ccc(-c2csc3ncn(C(C)C(=O)OCc4ccccc4Cl)c(=O)c23)cc1 (stereo not drawn) | -5.81% (inactive) | 4.87
COc1ccc(C2(C(=O)Nc3ccc(Br)cc3)CCCC2)cc1 | 63.2% (active) | 81.4
CCOC(=O)c1c(NC(=O)c2c(F)c(F)c(F)c(F)c2F)sc(C(=O)OC)c1C | 99.4% (active) | 97.6
O=C(NCCC12CC3CC(CC(C3)C1)C2)c1ccc(Br)cc1 | 98.8% (active) | 94.1
O=C(CC12CC3CC(CC(C3)C1)C2)Nc1cccc(C(F)(F)F)c1 | 97.7% (active) | 85.6
Cc1ccc(S(=O)(=O)Nc2ccc(NC(=O)Nc3cccc(C(F)(F)F)c3)cc2)cc1 | 1.5% (inactive) | -12.5

Structure (SMILES) | inhibition [1] | inhibition [2] [%]
CCc1ccc(Oc2coc3cc(OC(C)C(=O)OC)ccc3c2=O)cc1 (stereo not drawn) | 65.1% (active) | 92.2
COC(=O)CSc1ncnc2c1nnn2Cc1ccc(F)cc1 | 99.8% (active) | 99.8
Cc1oc2c(c1C(=O)Nc1cccc3ccccc13)CCCC2 | 13.4% (inactive) | 21.7
Cc1cc(O)ccc1Nc1nc(-c2ccccn2)cs1 | 71.9% (active) | 77.7
O=C(Nc1nc(-c2ccccc2)c(-c2ccccc2)o1)c1ccc(F)cc1 | 93.6% (active) | 93.3
COc1ccc(NC(=O)C(Cc2c[nH]c3ccccc23)NC(C)=O)cc1 (stereo not drawn) | 93.6% (active) | 90.1
COc1ccc(OCC(=O)Nc2cccc(Cl)c2)cc1 | 6.16% (inactive) | -19
O=C(Oc1ccccc1)c1cccc2cccnc12 | 99.7% (active) | 101
COC(=O)C(C)Sc1nnc(-c2ccc(Br)cc2)o1 (stereo not drawn) | 71.1% (active) | 95.8
CC(NS(=O)(=O)c1cccc(Cl)c1)C(=O)Nc1ccc(Br)cc1F (stereo not drawn) | 11.5% (inactive) | 13.5
Cc1ccc2sc(NNC(=O)c3cc4ccccc4oc3=O)nc2c1C | 3.35% (active) | 33.4
Clc1ccc(OCCCCn2ccnc2)c(Br)c1 | 98.8% (active) | 99.3
O=C(C=Cc1ccccc1)Nc1nnc(-c2ccc3c(c2)CCCC3)o1 | 8.27% (inactive) | 19.3
O=C(CCNc1cccc(Cl)c1)c1ccco1 | 97.7% (active) | 96.8
CC1=CC(C)(C)Nc2ccc(OC(=O)c3cccs3)cc21 | 49.6% (active) | 74.6
COC(=O)COc1ccc2c(=O)c(-c3ccccc3Cl)c(C)oc2c1 | 74.9% (active) | 95.5
COc1c2ccoc2nc2c(OC)cccc12 | 98.6% (active) | 99.6
CCCCNC(=O)c1cc2n(n1)C(C(F)(F)F)CC(c1ccccc1)N2 (stereo not drawn) | 95.4% (active) | 91.8
CCOC(=O)c1cc(-c2ccccc2)sc1NC(=S)NC1CCN(Cc2ccccc2)CC1 | 18.5% (inactive) | 1.16
CCOC(=O)C(C#N)=Cc1ccc(-c2ccc(F)cc2)o1 | 2.37% (active) | 87.5
CC1CCN(C(=S)NC(=O)c2ccc(Cl)cc2)CC1 | 24.6% (active) | 49.7
CCN(CC)c1ccc(/C=C(/C#N)c2nc3ccccc3[nH]2)c(OC(C)C)c1 | 22.6% (active) | 47
CC(C)C(=O)N1CCN(c2ccc(NC(=O)c3ccc([N+](=O)[O-])o3)cc2)CC1 | 99.1% (active) | 100

Structure (SMILES) | inhibition [1] | inhibition [2] [%]
Cc1nn(-c2nc3ccccc3[nH]2)c(N)c1-c1ccccc1 | 50.6% (active) | 84.2
N#Cc1cc2c(nc1SCC(=O)OCc1ccccc1)CCC2 | 99.7% (active) | 99.7
Cc1cc(OCc2nnc(SCC(=O)OC3CCCCC3)o2)ccc1Cl | 94% (active) | 94.6
CC(=O)Oc1cccc2ccc(C=Cc3cccc(Br)c3)nc12 | 87.4% (active) | 84
COC(=O)CSc1nnc(-c2ccc(Cl)cc2)o1 | 61.4% (active) | 85
Cc1ccc(-c2nnc(NC(=O)C3CC3)o2)c(C)c1 | 49.6% (active) | 76.4
Cc1ccc(-n2cc(-c3ccccc3)c3c(NCc4cccnc4)ncnc32)cc1 | 19.7% (inactive) | -7.61
Cc1cc(N2CCCCC2)nc2ccc(NC(=O)c3ccc(Br)o3)cc12 | 0.712% (inactive) | -27.2
CCn1cc(C(=O)O)c(=O)c2cc(F)c(N3CCN(C)CC3)cc21 | 94.8% (active) | 94.2
CC1CCc2sc3ncnc(NCCc4ccccc4)c3c2C1 (stereo not drawn) | 35.8% (active) | 35.3
COc1ccc(NC(=O)CC23CC4CC(CC(C4)C2)C3)cc1Cl | 97.4% (active) | 86.9
Cc1nc2ccccc2n1CC(O)COc1ccc(C2C=CCC2)cc1 (stereo not drawn) | 101% (active) | 101
Cc1nc2ccccn2c1C(=O)NCc1ccc2c(c1)OCO2 | 99.7% (active) | 99.6
CCOC(=O)c1cc(-c2csc(COc3ccccc3Cl)n2)on1 | 98.1% (active) | 98.8
COC(=O)C(CC(=O)c1ccc(Br)cc1)n1ccnc1 (stereo not drawn) | 100% (active) | 100
CSc1ncnc2c1ncn2CC(=O)Nc1ccc(C)c(C)c1 | 32.5% (active) | 19.8
COc1c(N2CCNC(C)C2)c(F)cc2c(=O)c(C(=O)O)cn(C3CC3)c12 (stereo not drawn) | 99.5% (active) | 101
COc1ccc(C(C)(C)C)cc1NC(=S)Nc1ccc(Cl)c(Cl)c1 | 0.0351% (inactive) | -14.6
CC(C)OC(=O)COc1ccc2cc(-c3ccccc3)c(=O)oc2c1 | 61.1% (active) | 80.6
CCOC(=O)c1cccc(NC(=O)C(Cl)Cl)c1 | 47.5% (active) | 52.3
Cc1ccc2nc(N(CCCn3ccnc3)C(=O)c3ccco3)sc2c1 | 96.9% (active) | 98.4
O=C(Nc1cccc(Br)c1)c1ccc([N+](=O)[O-])s1 | 6.23% (inactive) | 3.28
C=CCSc1nnc(-c2ccc([N+](=O)[O-])cc2)o1 | 99.2% (active) | 99.1

Structure (SMILES) | inhibition [1] | inhibition [2] [%]
Cc1ccc(-c2nnc(NC(=O)c3ccccc3Br)o2)c(C)c1 | 6.55% (inactive) | 19.3
O=C(c1ccc(Cl)cc1)c1ccc(CSc2nnc(-c3ccccc3)o2)o1 | 97.4% (active) | 96.9
O=C(CC12CC3CC(CC(C3)C1)C2)Nc1ccc(N2CCOCC2)c(Cl)c1 | 33.8% (active) | -14.8
CCOC(=O)C1CCN(C2=NC(=O)C(=Cc3ccc(Cl)cc3Cl)S2)CC1 | 51.5% (active) | 55.8
Cc1cccc(C(=O)Nc2sc3c(c2C(=O)N2CCCC2)CCC3)c1 | -0.854% (inactive) | -7.24
Brc1ccc(Nc2nc(-c3ccccn3)cs2)cc1 | 91% (active) | 94.1
O=C(NC1CCCCC1)N1CCN(Cc2ccc3c(c2)OCO3)CC1 | 99.4% (active) | 100
Cc1ccc(-c2nnc(NC(=O)c3ccccc3C)o2)c(C)c1 | 84.4% (active) | 87.2
CC(=O)N(C)c1ccc(OCC(O)Cn2c3ccc(Cl)cc3c3cc(Cl)ccc32)cc1 (stereo not drawn) | 0.0147% (inactive) | -14.7
CCN1CCc2c(sc(NC(=O)c3ccccc3)c2-c2nc3ccccc3s2)C1 | 52.7% (active) | 77.8
O=C(C=Cc1cccc(C(F)(F)F)c1)Nc1cccc(Br)c1 | 9.1% (inactive) | 9.88
Cc1cc(OCCCn2ccnc2)ccc1Cl | 98.9% (active) | 99.6
Cc1cc2ncn(CCOc3ccc(Cl)cc3)c2cc1C | 88.3% (active) | 95.9
Cc1ccc2nc(NCc3ccccc3)[nH]c2c1 | 43% (active) | 23.1
CCOC(=O)CSc1n[nH]c(-c2ccc(Cl)cc2)n1 | 17.9% (active) | 58
Cc1ccc(C)c(-c2nnc(NC(=O)C3=COCCO3)o2)c1 | -4.83% (inactive) | -2.72
CCOC(=O)C(C)Sc1ncnc2c1nnn2Cc1ccc(F)cc1 (stereo not drawn) | 2.2% (inactive) | 19
COc1ccc(Nc2ccccc2N)cc1 | 96% (active) | 97.4
c1ccc(CCN(Cc2ccccc2)C2CCN(Cc3c[nH]c4ccccc34)CC2)cc1 | 2.96% (inactive) | -21.5
CCOC(=O)C(Oc1ccc2oc(C)c(C(=O)OC)c2c1)c1ccccc1 (stereo not drawn) | -0.568% (inactive) | -19.6
